Inconclusive results are not listed. Activity calls are given as the source filed them. Unless noted, the call rests on the fitted dose curve; in most records, active means well fitted curve in the direction sought with a large enough effect; inconclusive means small, poorly fitted or top-dose-only effect, or another doubt; inactive means no such curve, though single readings can be large; an effect the other way counts as inactive or inconclusive.
How the values were obtained:
[1] = qHTS assay for measurement of the activity of small molecule inhibitors on Zika virus induced Caspase-3 activity in human iPSC derived neural progenitor cells (hNPCs) (AID 1224857); further: nearly all actives have a fitted effect of over 65% in size
Outline: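 Values are percent inhibition of virus-induced caspase-3/7 signal, scaled between uninfected cells and ZIKV-infected cells. Infection used 2 FFU/cell for 6 h after 1 h compound exposure.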

[2] = qHTS assay for measurement of the activity of small molecule inhibitors on Zika virus induced Caspase-3 activity in human astrocytoma cells (AID 1224859)
Outline: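 Compound added 1 h pre-infection; ZIKV 2 FFU/cell on SNB-19 cells, 6 h, 37 C/5% CO2. Caspase-Glo 3/7 luminescence; values as % inhibition of ZIKV-induced caspase activity.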

[3] = target: Atrial natriuretic peptide receptor 1 (Homo sapiens) (UniProt P16066); assay: Natriuretic polypeptide receptor (hNpr1) antagonism - Pilot screen (AID 1347049; calls by dose curve;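 further: agonist-evoked cGMP luminescence read 20 min after hNppA addition; series mostly up to about 58 µM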)
Outline: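 cGMP-sensor HEK293/hNpr1 cells, 1500/well, plated overnight at 37C. 2% GloSensor reagent, 2 h RT. Compound (23 nL pin transfer) 30 min RT, baseline luminescence pre-read. 0.1 nM hNppA, 20 min RT, post-read.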

[4] = target: Atrial natriuretic peptide receptor 2 (Homo sapiens) (UniProt P20594); assay: Natriuretic polypeptide receptor (hNpr2) antagonism - Pilot subtype selectivity assay (AID 1347050; calls by dose curve)
Outline: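 Luminescence from a genetically encoded cGMP luciferase biosensor in hNpr2-expressing HEK293 cells is read before and 20 min after adding 1 nM hNppC. Test compounds, in interplate 1:5 titrations, are added 30-50 min ahead of the agonist.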

[5] = target: T1, Tyrosine-protein phosphatase non-receptor type substrate 1 (Homo sapiens) + Leukocyte surface antigen CD47 (Homo sapiens) (UniProt P78324+Q08722); assay: CD47-SIRPalpha protein protein interaction - LANCE assay qHTS validation (AID 1347057; active means well fitted curve in the direction sought with a large enough effect in the signal ratio, with a control signal flat, not every such curve was filed as active; the % refers to the signal ratio; further: series mostly up to about 38 µM)
Outline: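 Inhibition of soluble CD47/SIRPalpha ectodomain association by titrated compounds, measured as 665/615 nm time-resolved FRET ratio after sequential 30 min room-temperature incubations.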

[6] = target: T1, Tyrosine-protein phosphatase non-receptor type substrate 1 (Homo sapiens) + Leukocyte surface antigen CD47 (Homo sapiens); assay: CD47-SIRPalpha protein protein interaction - HTRF assay qHTS validation (AID 1347058; active means well fitted curve in the direction sought with a large enough effect in the signal ratio, not every such curve was filed as active; the % refers to the signal ratio; further: series mostly up to about 38 µM)
Outline: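 Soluble extracellular domains (6His-CD47, Avi-tag-biotinylated SIRPalpha) in PBS pH 7.4 with 0.05% IGEPAL CA-630. Compounds were preincubated 30 min at RT with CD47 and anti-His-Eu, then SIRPalpha and SAV-XL665 were added. TR-FRET 665/615 ratio.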

[7] = target: Parathyroid hormone/parathyroid hormone-related peptide receptor (Homo sapiens) (UniProt Q03431); assay: qHTS for PTHR1 Agonists: Optimization Screen against the NCGC LOPAC library (AID 1347079);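 further: GloSensor cAMP luminescence in HEK-293 GP2 cells expressing human PTHR1 with IBMX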
Outline: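 HEK-293 GP2 cells, PTHR1 + GloSensor cAMP; 3000 cells/well, o/n. Luciferin + IBMX 0.5mM each (stock), 1 hr 37C. Cpd titration, 1 hr 37C. Lum after 15 min RT. Ctrl M-PTH(1-15) top 10uM.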

[8] = target: T1, Tyrosine-protein phosphatase non-receptor type substrate 1 (Homo sapiens) + Leukocyte surface antigen CD47 (Homo sapiens); assay: CD47-SIRPalpha protein protein interaction - Alpha assay qHTS validation (AID 1347059);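 further: bead proximity luminescence from CD47 binding SIRPalpha after compound preincubation with SIRPalpha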
Outline: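 SIRPalpha-biotin 25 nM + cpd, 30 min RT, dark; add CD47-His 12.5 nM, 30 min; add Ni-NTA/SAV beads 10 ug/mL, 30 min; AlphaScreen. Buffer PBS pH 7.4 + 0.05% IGEPAL CA-630. Non-biotinylated SIRPalpha as control inhibitor.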

[9] = NS1 protein of Zika virus - qHTS assay to identify small molecule inhibitors in human HEK 293 cells (AID 1347053); further: series mostly up to about 46 µM; nearly all actives have a fitted effect of over 55% in size
Outline: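 TR-FRET signal from two anti-ZIKV NS1 antibodies quantified NS1 in HEK 293 cells 24 h after MR766 infection at MOI = 0.5; compounds were added 1 h before virus. Uninfected cells and infected cells defined the NS1 normalization range.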

Measured: Potency

Atrial natriuretic peptide receptor 1 (Homo sapiens), sequence (P16066 whole entry, looked up): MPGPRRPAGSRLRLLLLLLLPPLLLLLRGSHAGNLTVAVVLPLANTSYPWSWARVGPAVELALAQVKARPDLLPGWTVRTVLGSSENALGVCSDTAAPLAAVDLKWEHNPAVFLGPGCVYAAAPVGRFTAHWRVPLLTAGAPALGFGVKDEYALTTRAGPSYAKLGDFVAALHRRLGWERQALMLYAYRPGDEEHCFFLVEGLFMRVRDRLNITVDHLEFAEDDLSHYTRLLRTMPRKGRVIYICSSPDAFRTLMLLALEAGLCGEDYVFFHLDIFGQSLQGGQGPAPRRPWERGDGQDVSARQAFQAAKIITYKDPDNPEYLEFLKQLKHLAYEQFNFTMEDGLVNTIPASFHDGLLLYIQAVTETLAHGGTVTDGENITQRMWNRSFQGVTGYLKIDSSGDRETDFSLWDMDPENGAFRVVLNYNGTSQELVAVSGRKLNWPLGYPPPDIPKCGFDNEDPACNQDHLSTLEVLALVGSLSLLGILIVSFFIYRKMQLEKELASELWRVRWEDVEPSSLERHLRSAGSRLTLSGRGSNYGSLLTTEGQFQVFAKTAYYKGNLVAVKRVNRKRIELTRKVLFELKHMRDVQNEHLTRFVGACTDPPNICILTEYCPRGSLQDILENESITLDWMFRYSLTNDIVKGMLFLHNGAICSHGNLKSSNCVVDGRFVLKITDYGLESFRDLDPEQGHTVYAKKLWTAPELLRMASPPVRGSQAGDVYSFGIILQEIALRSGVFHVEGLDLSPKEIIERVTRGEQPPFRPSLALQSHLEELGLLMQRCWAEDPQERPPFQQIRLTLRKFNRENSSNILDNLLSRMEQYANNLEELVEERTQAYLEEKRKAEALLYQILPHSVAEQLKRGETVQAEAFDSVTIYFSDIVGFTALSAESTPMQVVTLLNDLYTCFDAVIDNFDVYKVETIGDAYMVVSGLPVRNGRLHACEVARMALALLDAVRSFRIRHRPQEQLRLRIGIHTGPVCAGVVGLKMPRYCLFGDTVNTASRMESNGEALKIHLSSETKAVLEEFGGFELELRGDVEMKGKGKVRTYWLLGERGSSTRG
T1 sequence (P78324 whole entry, looked up, the tested form may be a part): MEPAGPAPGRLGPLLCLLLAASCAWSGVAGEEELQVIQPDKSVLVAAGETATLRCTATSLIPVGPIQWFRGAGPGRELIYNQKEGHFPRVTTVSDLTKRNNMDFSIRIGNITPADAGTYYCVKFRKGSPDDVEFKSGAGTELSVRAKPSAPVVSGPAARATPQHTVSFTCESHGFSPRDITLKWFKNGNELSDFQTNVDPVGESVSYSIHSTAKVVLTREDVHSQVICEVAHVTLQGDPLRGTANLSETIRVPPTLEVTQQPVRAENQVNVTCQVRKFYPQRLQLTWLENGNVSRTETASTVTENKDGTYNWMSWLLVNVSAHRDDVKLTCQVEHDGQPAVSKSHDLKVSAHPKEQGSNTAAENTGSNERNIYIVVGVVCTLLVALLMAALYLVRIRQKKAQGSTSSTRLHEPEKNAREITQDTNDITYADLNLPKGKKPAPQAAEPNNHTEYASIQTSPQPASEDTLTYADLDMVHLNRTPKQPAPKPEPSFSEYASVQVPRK
T1 sequence (Q08722 whole entry, looked up, the tested form may be a part): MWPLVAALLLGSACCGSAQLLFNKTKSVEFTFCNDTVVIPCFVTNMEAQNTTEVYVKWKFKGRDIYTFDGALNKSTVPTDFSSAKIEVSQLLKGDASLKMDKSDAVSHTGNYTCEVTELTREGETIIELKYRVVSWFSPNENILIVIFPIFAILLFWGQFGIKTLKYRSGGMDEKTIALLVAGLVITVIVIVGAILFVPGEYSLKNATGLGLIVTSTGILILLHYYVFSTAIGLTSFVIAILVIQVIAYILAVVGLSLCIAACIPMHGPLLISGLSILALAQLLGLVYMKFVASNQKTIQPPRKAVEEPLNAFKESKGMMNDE
Parathyroid hormone/parathyroid hormone-related peptide receptor (Homo sapiens), sequence (Q03431 whole entry, looked up): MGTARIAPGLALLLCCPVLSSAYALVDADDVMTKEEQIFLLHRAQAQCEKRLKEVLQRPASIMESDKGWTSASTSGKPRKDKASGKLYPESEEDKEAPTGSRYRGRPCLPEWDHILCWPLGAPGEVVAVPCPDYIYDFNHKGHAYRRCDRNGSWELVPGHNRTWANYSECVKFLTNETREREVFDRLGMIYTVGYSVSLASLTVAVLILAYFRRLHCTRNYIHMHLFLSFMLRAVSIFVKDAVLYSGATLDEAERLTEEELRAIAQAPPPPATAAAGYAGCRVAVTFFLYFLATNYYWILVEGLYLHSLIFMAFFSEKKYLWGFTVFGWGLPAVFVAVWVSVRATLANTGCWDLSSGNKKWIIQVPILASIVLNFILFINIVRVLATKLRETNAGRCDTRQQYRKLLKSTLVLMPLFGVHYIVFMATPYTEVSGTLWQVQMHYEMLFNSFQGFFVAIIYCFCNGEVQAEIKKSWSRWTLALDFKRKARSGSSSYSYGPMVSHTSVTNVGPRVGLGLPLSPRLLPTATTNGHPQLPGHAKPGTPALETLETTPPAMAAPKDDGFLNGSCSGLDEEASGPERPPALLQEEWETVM
Atrial natriuretic peptide receptor 2 (Homo sapiens), sequence (P20594 whole entry, looked up): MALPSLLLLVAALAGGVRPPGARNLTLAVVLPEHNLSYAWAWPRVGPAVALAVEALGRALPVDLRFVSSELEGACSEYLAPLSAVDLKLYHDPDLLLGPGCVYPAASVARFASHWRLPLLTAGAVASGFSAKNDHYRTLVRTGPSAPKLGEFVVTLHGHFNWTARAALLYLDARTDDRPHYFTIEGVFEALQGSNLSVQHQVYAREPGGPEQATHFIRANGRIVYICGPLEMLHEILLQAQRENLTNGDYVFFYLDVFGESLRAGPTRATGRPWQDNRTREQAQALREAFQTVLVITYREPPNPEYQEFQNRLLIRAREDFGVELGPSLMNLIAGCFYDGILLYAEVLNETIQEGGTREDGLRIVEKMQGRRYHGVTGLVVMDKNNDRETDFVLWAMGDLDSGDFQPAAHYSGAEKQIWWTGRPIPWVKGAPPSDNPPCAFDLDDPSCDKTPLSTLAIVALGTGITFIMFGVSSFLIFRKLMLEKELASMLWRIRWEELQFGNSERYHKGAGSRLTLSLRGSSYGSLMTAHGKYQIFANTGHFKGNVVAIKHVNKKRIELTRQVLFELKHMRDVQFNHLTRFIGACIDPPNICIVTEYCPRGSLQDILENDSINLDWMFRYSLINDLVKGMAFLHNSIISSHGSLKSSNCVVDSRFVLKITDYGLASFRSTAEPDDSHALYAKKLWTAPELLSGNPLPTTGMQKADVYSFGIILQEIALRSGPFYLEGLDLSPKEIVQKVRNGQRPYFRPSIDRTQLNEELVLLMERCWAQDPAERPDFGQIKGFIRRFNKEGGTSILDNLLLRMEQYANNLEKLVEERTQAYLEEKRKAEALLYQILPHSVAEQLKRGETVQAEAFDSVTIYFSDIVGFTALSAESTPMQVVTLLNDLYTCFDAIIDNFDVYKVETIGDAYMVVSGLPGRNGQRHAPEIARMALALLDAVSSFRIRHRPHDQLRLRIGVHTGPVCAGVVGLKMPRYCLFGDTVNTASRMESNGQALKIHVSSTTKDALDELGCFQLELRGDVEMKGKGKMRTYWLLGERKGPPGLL

NC[C@@H]1O[C@H](C23CC4CC(CC(C4)C2)C3)Cc2c1ccc(O)c2O
not listed: [8] | [9]
inactive: all other assays above

Cc1cc(NC(=O)Nc2ccc3c(ccn3C)c2)sn1
not listed: [9]
inactive: all other assays above

O=C(O)CNC(=O)C(CS)Cc1ccccc1 (stereo not given)
not listed: [9]
inactive: all other assays above

O=C(O)CC1CCCc2ccccc2C1O (stereo not given)
not listed: [7] | [9]
inactive: all other assays above

CN1CCc2cc(NC(=O)Nc3cccnc3)ccc21
inactive: all assays above

COC1=C(OC)C(=O)c2ccccc2C1=O
not listed: [6]
inactive: all other assays above

Clc1ccc(N2CCN(Cc3c[nH]c4ncccc34)CC2)cc1
not listed: [7] | [9]
inactive: all other assays above

COc1cc2c(CCNC(C)=O)c[nH]c2cc1Cl
inactive: all assays above

C=C[C@H]1CN2CC[C@@H]1C[C@@H]2[C@@H](O)c1ccnc2ccc(OC)cc12
not listed: [5] | [6] | [8]
inactive: all other assays above

Cc1cc(NC2CCCCC2)nc(-n2nc(C)cc2C)n1
not listed: [7] | [9]
inactive: all other assays above

COc1cc(SC)ccc1C(=O)N1CCC(Cc2ccccc2)CC1
not listed: [9]
inactive: all other assays above

COc1ccc2c(c1)CCC1C2CC[C@@]2(C)C1CC[C@@H]2NCCCCCCN1C(=O)CCC1=O (stereo not given in full)
inactive: all assays above

CN(C)c1nc(N)c(C(=O)N=C(N)N)nc1Cl
not listed: [6] | [7]
inactive: all other assays above
